Compound activity as filed in PubChem.
HDAC3 inh = blocks human histone deacetylase 3 | O15379 | hit rate 0.15% among 320,000 | AID 2718 | recombinant HDAC3, fluorogenic peptide/trypsin coupled, fluorescence | inhibition, % at 8.3 µM; in the data active = inhibition above about 26%, passing the limit was not always enough; inconclusive = no clear call, values can overlap the other calls
GRK2 aptamer HTS = blocks RNA aptamer binding to human GRK2; inhibition of aptamer binding, % at 10 µM; P25098; bead flow cytometry, FAM-aptamer displacement from GRK2; hit rate 0.59% among 330,000;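 active = inhibition of aptamer binding above 40%, roughly 3 SD of noise, on plates passing a quality check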;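 also: median bead fluorescence of bound FAM aptamer so fluorescent compounds give negative values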
LANA-H2A inh = blocks KSHV LANA binding to histone H2A/H2B; inhibition, % (test concentration not listed); cell-free LANA-H2A/H2B peptide, fluorescence polarization; hit rate 0.6% among 320,000; AID 2629; in the data active = inhibition mostly above about 10%, no sharp cut-off; inactive = mostly below about 6.7%
VLA-4 inh = inhibition in a human VLA-4 binding assay; P13612; VLA-4 expressing cells, ligand binding flow cytometry; inhibition, % (about 7 µM as worked out from the volumes in the protocol); hit rate 0.2% among 330,000
Pemphigus Ab inh = human desmoglein-3 autoantibody binding inhibition | DSG3-coupled beads, scFv-anti-DSG3-GFP binding, flow cytometry; hits give low values | P32926 | hit rate 0.48% among 310,000 | binding (percent of control), % at 10 µM | AID 588358;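 active = binding more than 3 SD below its plate's average and above zero; inconclusive = below that plate limit but binding exactly zero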;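 also: hits lower antibody fragment binding to DSG3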
Target sequence (P32926 whole entry, looked up, the tested form may be a part): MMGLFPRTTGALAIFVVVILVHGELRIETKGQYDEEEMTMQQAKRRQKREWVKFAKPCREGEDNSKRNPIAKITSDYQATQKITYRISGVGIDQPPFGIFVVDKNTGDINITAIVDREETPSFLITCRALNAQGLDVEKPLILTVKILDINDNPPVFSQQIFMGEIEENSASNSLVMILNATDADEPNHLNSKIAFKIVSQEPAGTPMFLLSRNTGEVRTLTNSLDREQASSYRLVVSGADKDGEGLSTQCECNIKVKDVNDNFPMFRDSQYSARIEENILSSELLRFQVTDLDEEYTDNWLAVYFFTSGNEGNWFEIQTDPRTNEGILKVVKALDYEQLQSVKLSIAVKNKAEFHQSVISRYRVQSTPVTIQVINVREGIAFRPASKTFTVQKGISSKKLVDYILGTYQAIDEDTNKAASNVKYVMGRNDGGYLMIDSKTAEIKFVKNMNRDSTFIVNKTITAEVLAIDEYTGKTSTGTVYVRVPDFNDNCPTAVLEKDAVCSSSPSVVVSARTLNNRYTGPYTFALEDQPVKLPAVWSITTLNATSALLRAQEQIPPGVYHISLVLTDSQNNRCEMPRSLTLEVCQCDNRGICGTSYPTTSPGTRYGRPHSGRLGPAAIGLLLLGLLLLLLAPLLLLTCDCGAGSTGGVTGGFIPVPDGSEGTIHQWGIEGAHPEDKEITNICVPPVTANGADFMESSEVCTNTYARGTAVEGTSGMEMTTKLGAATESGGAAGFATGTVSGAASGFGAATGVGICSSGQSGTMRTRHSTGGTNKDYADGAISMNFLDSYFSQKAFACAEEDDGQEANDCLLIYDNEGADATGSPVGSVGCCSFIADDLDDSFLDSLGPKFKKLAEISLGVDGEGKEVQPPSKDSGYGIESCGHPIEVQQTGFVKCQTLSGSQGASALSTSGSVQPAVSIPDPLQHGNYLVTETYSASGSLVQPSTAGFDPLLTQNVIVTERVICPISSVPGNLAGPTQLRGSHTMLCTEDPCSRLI
PKD1 kinase inh = inhibitors of human PKD1 kinase; PKD1 kinase fluorescence polarization assay; inhibition, % (test concentration not listed); hit rate 0.056% among 200,000; Q15139; AID 797
Numbers without * were called inactive; ? = inconclusive; · = no result given; ! = repeats disagree. In the library only some 1.8% were active in any assay of this set; here they are far more common. Rule as the data show it, unless noted: active = inhibition above about 50%; inactive = the rest.

SMILES	HDAC3 inh	GRK2 aptamer HTS	LANA-H2A inh	VLA-4 inh	Pemphigus Ab inh	PKD1 kinase inh
CC1CCCC(NC(=O)COC(=O)c2cccc(S(=O)(=O)N3CCCCC3)c2)C1C (centres undefined)	4	4	2	-21	79	·
CNc1nc(Nc2ccc(Br)cc2)nc(N)c1[N+](=O)[O-]	0	0	-1	-1	51*	-12
O=C(c1ccc(Cl)cc1)[C@@H]1[C@@H]2C(=O)N(c3ccccc3)C(=O)[C@@H]2C2c3ccccc3C=NN21 (some centres undefined)	-2	1	-1	-2	78*	-3
NNc1ccc([N+](=O)[O-])c2[nH][nH]c(=O)c12	·	·	·	·	83*	·
Oc1ccccc1C=NN=CC=Cc1ccccc1	·	·	·	·	92	·
COc1ccccc1C(=O)OCC(=O)Nc1ccccc1OC(F)F	6	1	-5	7	109	·
S=C(c1ccc2c(c1)OCO2)N1CCOCC1	-2	1	-1	-1	·	·
CCc1ccc2oc(=O)cc(CN3CCOCC3)c2c1	6	0	-1	14	103	-5
O=C(Nn1cnnc1)c1cc(-c2cccc(Br)c2)nc2ccccc12	5	0	9	-1	99	·
CSc1ccccc1C(=O)NCc1ccc(F)cc1	5	0	-2	22	99	74*
COc1ccc(CCCC(=O)NCC(=O)N/N=C/c2cc(Cl)ccc2OC)cc1	·	·	·	·	105	·
Cc1nnc(NC(=O)CSc2nnc(CC(=O)Nc3ccccc3Cl)n2C)s1	0	1	0	6	125	·
CC(NS(=O)(=O)c1ccc(Cl)cc1)C(=O)N1CCOCC1 (centres undefined)	-8	0	0	7	111	·
COc1cccc(N2CCN(c3nc(-c4ccccc4C)cc(=O)[nH]3)CC2)c1	-1	0	3	14	116	·
O=C(NNC(=S)NCc1ccco1)c1ccc(Cl)s1	-5	0	-8	-1	96	-1
NC(=O)C1(Nc2ccc(-c3ccc(Cl)cc3)cc2)CCCC1	·	·	·	·	54*	·
COc1cccc(CNC(=O)C2CCCN(c3nc4ccccc4o3)C2)c1 (centres undefined)	-3	0	14*	-4	98	-10
CCOc1ccccc1NC(=S)N1C2CCC1CC(NC(=O)NC13CC4CC(CC(C4)C1)C3)C2 (centres undefined)	-3	3	3	-8	101	-11
O=S(=O)(c1cccc(Br)c1)N1CCN(c2ccnc3cc(Cl)ccc23)CC1	7	3	2	-5	117	·
CCOC(=O)c1cc2c(OC)c(OC)ccc2c2[nH]cc(C#N)c(=O)c12	·	·	·	·	101	·
CC(NC(=O)CSc1nnc(-c2cc3cc(Cl)ccc3o2)n1C)c1ccccc1 (centres undefined)	0	0	-1	20	99	4
COc1ccccc1OCC(=O)NNC(=O)c1c(-c2ccccc2Cl)noc1C	8	0	0	3	96	1
CN1CCN2c3ncccc3Cc3ccccc3C2C1 (centres undefined)	-2	2	-3	34	96	·
O=C(N/N=C/c1ccc(OC(=O)c2ccccc2Cl)cc1)c1cc(O)cc(O)c1	-9	55*	-3	-14	105	·
COc1ccc(C(Cl)=C(c2ccc(OC)cc2)c2ccc(OC)cc2)cc1	12	1	39*	11	102	-19
SMILES	HDAC3 inh	GRK2 aptamer HTS	LANA-H2A inh	VLA-4 inh	Pemphigus Ab inh	PKD1 kinase inh
COc1ccc2oc(=O)c(C(=O)NCCc3ccc(OC)c(OC)c3)cc2c1	-2	0	12*	1	97	·
CN(CCc1ccccn1)C(=O)CC1C(=O)NCCN1Cc1ccccc1C(F)(F)F (centres undefined)	-2	0	4	20	·	6
CCOc1ccccc1C(=O)Nc1cc(C(=O)NCCc2ccccc2)ccc1Cl	3	0	1	2	79*	-5
O=C(O)c1ccc(-c2ccc(/C=C3\NC(=O)N(Cc4ccc(Cl)cc4)C3=O)o2)cc1Cl	·	·	·	·	80*	-5
O=C(c1ccc(CS(=O)c2cccc(Cl)c2)o1)N1CCCCCC1 (centres undefined)	-2	2	0	6	·	·
CN(C)CCCn1c2c3ccccc3ccc2c2oc(=O)c3ccccc3c21	·	·	·	·	70*	·
CCOC(=O)C1CCCN(C(=O)C2c3ccccc3Oc3ccccc32)C1 (centres undefined)	0	0	71*	-20	102	-2
O=C(NCc1cccnc1)c1cc2ccccc2oc1=O	9	0	0	-3	102	-1
CC1CCN(S(=O)(=O)N2CCCC(C(=O)NCc3ccccc3Cl)C2)CC1 (centres undefined)	-1	1	7	5	98	·
COc1cccc(C(=O)NC2CCNCC2)c1	-4	0	5	14	113	·
CCN(CC)c1ccc(NC2=C(Cl)C(=O)c3ccccc3C2=O)cc1	6	4	5	54*	108	-9
Cc1ccccc1OCCC(=O)Nc1ccc(N2CCOCC2)cc1N1CCOCC1	3	0	4	9	104	·
CCC1(c2ccccc2)NC(=O)N(CC(=O)Nc2ccc(N3CCOCC3)cc2)C1=O (centres undefined)	9	0	3	23	101	·
O=C(/C(Br)=C/Nc1cc(Cl)ccc1Cl)C(F)(F)F	-3	86*	-1	3	92	9
CCOC(=O)C(Cc1ccccc1)NC(=O)CCc1c(C)nc2nc(C)nn2c1C (centres undefined)	0	0	-3	13	86*	-6
O=S(=O)(NCc1ccccc1)c1ccc(S(=O)(=O)N(Cc2ccccn2)Cc2ccco2)cc1	-8	0	2	12	76*	1
CCN(CC(=O)NCc1cccs1)C(=O)c1cccc(S(=O)(=O)N(C)C)c1	0	1	3	10	95	·
Cc1ccc(NC2=Nc3ccccc3N3C2=Nc2c(c(C)nn2-c2ccccc2)C3c2ccc(O)c(O)c2)cc1 (centres undefined)	·	·	·	·	91*	-1
CCCCCN(C(=O)CCC(=O)OCC(=O)c1ccc(CCC)cc1)c1c(N)n(CCCC)c(=O)[nH]c1=O	5	0	-10	7	85	·
CN(CC(=O)Nc1cccc(F)c1)C(=O)c1cn(-c2ccccc2)nc1-c1ccc(Cl)cc1	11	0	156*	31	102	·
O=C(Nc1ccccc1Cl)c1cccc(NC(=O)c2cccs2)c1	-7	0	38*	14	103	·
N#Cc1ccc(C#Cc2ccc3oc4ccccc4c(=O)c3c2)cc1	-4	0	25*	16	·	·
CC1(C)Cc2nc3oc4c(=O)n(CC(=O)Nc5ccc(Cl)cc5)cnc4c3cc2CO1	0	0	4	4	87*	·
Cn1nc(CC(=O)Nc2cccnc2N2CCOCC2)c2ccccc2c1=O	1	5	38*	15	·	·
CSc1ccc(C2=C/C(=C3/SC(=S)NC3=O)c3ccccc3O2)cc1	·	·	·	·	81*	·
Cc1ccc(NC(=O)CSc2nc(N)cc(N)n2)cc1S(=O)(=O)N1CCOCC1	-1	7	19*	6	100	·
